PubChem BioAssay
“And” between values parts separate entries of the source, which are not always exact repeats. Equal values may be shown once. The source made the active and inactive calls.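 The calls were made as follows, unless noted: active = compounds whose cell count with miR-34 switched on is under 0.7 times the count with it off; inactive = the rest.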

Assays:
[1] = EMT-state selective cytotoxicity in co-culture – imaging, PC-3E GFP, TEM4-18 mCherry, primary screen (AID 1345086;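 active = compounds killing one labelled cell type while sparing the other, by normalised counts and ratio limits, not self-fluorescent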;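 as to all read-outs here: cells exposed to compound for 72 h before imaging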;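 as to red/green cell ratio (normalised): normalised mesenchymal count divided by normalised epithelial count so high means epithelial killing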); conditions: PC-3E GFP / TEM4-18 mCherry co-culture, imaging cell counts, at 1 µM; for red/green cell ratio (normalised): actives lie on both sides, counts scaled to control wells, 1 = unselective
[2] = viability loss with induced miR-34 in A549 – imaging, A549 dox-inducible miR-34, nuclei and caspase counts, primary screen (AID 1347080); conditions: A549 miR-34 inducible, Hoechst nuclei count, 48 h
[3] = MELAS cybrid and Rieske KO viability enhancers – cell-based, MELAS cybrids, Rieske KO mouse fibroblasts, CellTiter-Glo, primary screen (AID 1508586;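 active = mean z-score across replicates of 1.96 or higher in either the MELAS or the Rieske mutant cell line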;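 also: z relative to plate mean and SD of compound and empty wells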); conditions: low glucose
[4] = target: NAD(+) hydrolase SARM1 (Homo sapiens) (UniProt Q6SZW1); assay: blocking NAD cleavage by SARM1 SAM-TIR – cell lysate, NAD-Glo luminescence (AID 1508614;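 active = compound whose remaining NAD level is above about 45 nM, limit read from the data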;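 also: higher remaining NAD means stronger inhibition of SARM1 NADase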); conditions: SAM-TIR HEK293T lysate NADase, at 1 µM, stronger effect = higher value
Chain of NAD(+) hydrolase SARM1 (Homo sapiens) (Q6SZW1 whole entry, looked up): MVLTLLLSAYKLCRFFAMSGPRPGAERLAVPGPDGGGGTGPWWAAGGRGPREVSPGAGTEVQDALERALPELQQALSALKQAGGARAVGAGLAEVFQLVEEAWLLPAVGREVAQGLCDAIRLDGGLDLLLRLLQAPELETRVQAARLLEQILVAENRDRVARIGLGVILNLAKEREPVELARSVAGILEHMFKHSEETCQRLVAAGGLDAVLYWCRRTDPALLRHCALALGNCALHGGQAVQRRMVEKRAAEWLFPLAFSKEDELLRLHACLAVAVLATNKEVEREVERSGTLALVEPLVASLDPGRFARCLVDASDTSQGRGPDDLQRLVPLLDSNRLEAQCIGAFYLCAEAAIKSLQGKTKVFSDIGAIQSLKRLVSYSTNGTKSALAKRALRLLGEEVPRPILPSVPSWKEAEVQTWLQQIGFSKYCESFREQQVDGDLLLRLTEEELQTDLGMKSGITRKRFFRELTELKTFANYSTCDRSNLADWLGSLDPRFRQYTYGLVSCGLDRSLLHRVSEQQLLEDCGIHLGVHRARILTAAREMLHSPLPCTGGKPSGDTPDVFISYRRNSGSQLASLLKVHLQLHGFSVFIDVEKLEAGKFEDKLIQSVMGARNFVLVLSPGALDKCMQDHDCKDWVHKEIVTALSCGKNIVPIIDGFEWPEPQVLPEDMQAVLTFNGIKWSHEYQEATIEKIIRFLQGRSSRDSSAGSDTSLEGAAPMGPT

[5] = measured here: epithelial PC-3E GFP cell survival
[6] = measured here: mesenchymal TEM4-18 mCherry cell survival
[7] = stronger effect = lower value, cell number ratio, induced over uninduced
[8] = measured here: relative caspase fold change +Dox/-Dox
[9] = measured here: total cells with miR-34 induction, stronger effect = lower value
[10] = measured here: total cells without miR-34 induction

Row | SMILES | red/green cell ratio (normalised) [1] | normalised cell number [1, 5] | normalised cell number [1, 6] | fold change [2, 7] | fold change [2, 8] | cell count [2, 9] | cell count [2, 10] | z-score ([3]; MELAS cybrid survival, CellTiter-Glo 48 h, stronger effect = higher value) | z-score ([3]; Rieske KO mouse fibroblast survival, CellTiter-Glo 72 h) | remaining NAD [4]
1 | Cc1cc(=O)c(C(=O)N[C@@H](C(=O)N[C@@H]2C(=O)N3C(C(=O)O)=C(CSc4nnnn4C)CSC23)c2ccc(O)cc2)c[nH]1 (some centres not stated) | 0.9 (inactive) | 1.24 | 1.12 | 0.93 (inactive) | 0.887 | 8940 | 9610 |  |  | 
2 | NC(N)=NCCCC(N)C(=O)O (configuration not stated) | 0.83 (inactive) | 1.05 | 0.87 | 0.874 (inactive) | 0.933 | 8700 | 9960 |  |  | 
3 | O=C1c2c(O)cccc2[C@@H](O[C@@H]2O[C@H](CO)[C@H](O)[C@@H](O)[C@H]2O)c2cc(CO)cc(O)c21 | 0.78 (inactive) | 1.12 | 0.88 | 0.925 (inactive) | 0.87 | 8450 | 9140 |  |  | 
4 | Cc1cc(CC(C)CC(C)(C)C)n(O)c(=O)c1 (configuration not stated) (tested in a mixture with another compound) | 0.92 (inactive) | 1.04 | 0.95 | 1.25 (inactive) and 1.02 (inactive) | 0.741 and 0.825 | 2940 and 2820 | 2360 and 2770 |  |  | 
5 | NC(=O)C1CCCN1C(=O)C(Cc1cnc[nH]1)NC(=O)C1CCC(=O)N1 (configuration not stated) | 1.11 (inactive) | 0.94 | 1.04 | 0.936 (inactive) | 0.922 | 8800 | 9400 |  |  | 
6 | O=C1SCN(Cc2ccccc2)CN1Cc1ccccc1 | 0.9 (inactive) | 0.96 | 0.86 | 0.983 (inactive) | 0.637 | 8570 | 8710 |  |  | 
7 | CCCCCOC(=O)Nc1nc(=O)n(C2O[C@H](C)[C@@H](O)[C@H]2O)cc1F (some centres not stated) | 1.41 (inactive) | 0.48 | 0.68 | 0.954 (inactive) | 0.897 | 8840 | 9270 |  |  | 
8 | CC(C)OC(=O)CCC/C=C\C[C@@H]1[C@@H](/C=C/C(O)COc2cccc(C(F)(F)F)c2)[C@H](O)C[C@@H]1O (some centres not stated) | 0.87 (inactive) | 1.24 | 1.08 | 0.865 (inactive) | 1.12 | 8710 | 10100 |  |  | 
9 | CC(C)(CO)C(O)C(=O)NCCC(=O)NCCSSCCNC(=O)CCNC(=O)C(O)C(C)(C)CO (configuration not stated) | 0.97 (inactive) | 0.82 | 0.8 | 0.968 (inactive) | 0.786 | 8560 | 8840 |  |  | 
10 | CC(=O)Oc1cc2c(s1)CCN([C@H](C(=O)C1CC1)c1ccccc1F)C2 | 1.12 (inactive) | 0.87 | 0.98 | 0.848 (inactive) | 0.716 | 7480 | 8810 |  |  | 
11 | CCN(CC)C(=O)C1(c2ccccc2)CC1CN (configuration not stated) | 0.9 (inactive) | 1.08 | 0.98 | 0.92 (inactive) | 0.893 | 8180 | 8890 |  |  | 
12 | COc1nc(N)nc2c1ncn2C1O[C@H](CO)[C@@H](O)[C@@H]1O (some centres not stated) | 0.99 (inactive) | 0.92 | 0.91 | 0.89 (inactive) | 0.801 | 7770 | 8740 |  |  | 
13 | C[C@]12C=CC(=O)C=C1CCC1C2[C@@H](O)C[C@@]2(C)C1CC[C@]2(O)C(=O)COP(=O)(O)O (some centres not stated) | 1.33 (inactive) | 0.86 | 1.15 | 0.855 (inactive) | 1.09 | 6110 | 7150 |  |  | 
14 | O=c1[nH]c(=O)n([C@H]2C[C@H](O)C(CO)O2)cc1I (some centres not stated) | 0.98 (inactive) | 1.09 | 1.07 | 1.01 (inactive) | 0.724 | 7950 | 7880 |  |  | 
15 | CCC(CC)O[C@@H]1C=C(C(=O)OC)C[C@H](N)[C@H]1NC(C)=O | 0.99 (inactive) | 1.01 | 1 | 0.882 (inactive) | 1.08 | 8740 | 9910 |  |  | 
16 | CO/N=C(/C(=O)NC1C(=O)N2C(C(=O)O)=C(CSc3nnnn3C)CSC12)c1csc(N)n1 (configuration not stated) | 0.91 (inactive) | 1.17 | 1.06 | 0.936 (inactive) | 0.695 | 9050 | 9680 |  |  | 
17 | CC12CCC3c4ccc(O)cc4CCC3C1C[C@H](O)[C@@H]2O (some centres not stated) | 0.97 (inactive) | 0.91 | 0.89 | 0.999 (inactive) | 0.736 | 8330 | 8350 |  |  | 
18 | C=C(C)C1CC=C(C)CC1 (configuration not stated) | 0.93 (inactive) | 1.03 | 0.96 | 0.884 (inactive) | 1.07 | 8150 | 9220 |  |  | 
19 | CCC(=O)OCC(=O)[C@@]1(OC(=O)CC)[C@H](C)CC2C3C([C@@H](O)C[C@@]21C)[C@@]1(C)C=CC(=O)C=C1C[C@H]3Cl (some centres not stated) | 1.28 (inactive) | 0.98 | 1.25 | 0.884 (inactive) | 0.881 | 5210 | 5890 |  |  | 
20 | N[C@@H](CO)c1ccccc1 | 0.91 (inactive) | 0.97 | 0.88 | 0.995 (inactive) | 0.434 | 5440 | 5460 |  |  | 
21 | CC(C)(O)c1ccccc1CC[C@@H](SC1(CC(=O)O)CC1)c1cccc(/C=C/c2ccc3ccc(Cl)cc3n2)c1 | 1.02 (inactive) | 1.13 | 1.16 | 0.955 (inactive) | 0.641 | 9020 | 9450 |  |  | 
22 | CC1CC(OC(=O)C(O)c2ccccc2)CC(C)(C)C1 (configuration not stated) | 1 (inactive) | 1.03 | 1.03 | 0.925 (inactive) and 0.927 (inactive) | 0.697 and 0.603 | 7310 and 7360 | 7900 and 7940 | -0.227 (inactive) | -0.184 | 10 nM (inactive)
